Among the data in PubChem BioAssay (EPA / NIEHS) are outcome and AC50 values, retold here.

SMILES strings stand for the structures. Some compounds were tested as several samples or in several runs, with calls that do not always agree. Activity calls are given as the source filed them. How the source made its calls: active means hit-call score of the fitted dose curve at least 0.9, where 1 is the maximum; inactive means score below 0.9.

As usually defined, the AC50 is the concentration at which the activity in the assay is half-maximal.

This assay is described as follows: ATG_AP_2_CIS: Attagene CIS-FACTORIAL HepG2 Assay for human Activator Protein 2 (AP-2) (AID 2282932). The settings on record: HepG2 AP-2 cis-reporter, Attagene transcription factor profiling; actives raise or lower the signal. The procedure:
ATG_CIS is a cell-based, multiplexed-readout assay that uses HepG2, a human liver cell line, with measurements taken at 24 hours after chemical dosing in a 24-well plate.ATG_AP_2_CIS is one of 52 assay component(s) measured or calculated from the ATG_CIS assay. It is designed to make measurements of mRNA induction, a form of inducible reporter, as detected with fluorescence intensity signals by Reverse transcription polymerase chain reaction (RT-PCR) and Capillary electrophoresis technology.Data from the assay component ATG_AP_2_CIS was analyzed into 1 assay endpoint. This assay endpoint, ATG_AP_2_CIS, was analyzed with bidirectional fitting relative to DMSO as the negative control and baseline of activity. Using a type of inducible reporter, measures of mRNA for gain or loss-of-signal activity can be used to understand the reporter gene at the transcription factor-level as they relate to the gene TFAP2A and TFAP2B and TFAP2D. Furthermore, this assay endpoint can be referred to as a primary readout, because this assay has produced multiple assay endpoints where this one serves a reporter gene function. To generalize the intended target to other relatable targets, this assay endpoint is annotated to the dna binding intended target family, where the subfamily is basic helix-turn-helix leucine zipper.
Human liver HepG2 cells are transiently transfected with multiple reporter transcription units (MRTUs) in 6-well plates using FuGene 6 reagent (Roche; 3 ml FuGene/1 mg DNA). The MRTU constructs are regulated by a cis-regulating element (promoter). […] A major difference between the CIS and TRANS system is that in CIS activities of endogenous TFs are measured, whereas the TRANS assay evaluates changes in activities of exogenous, chimeric NR-Gal4 proteins. […] At the end of 24 hour incubation, total RNA was isolated using TriZol reagent (Invitrogen). The isolated RNA is then reverse-transcribed using oligo(dT) primer and Mo-MLV reverse transcriptase (Invitrogen) with DNAse I (Ambion) treatment for 30 min. The one-tenth of the produced cDNA was amplified by PCR using Taq DNA polymerase (Invitrogen) and two reporter sequence-specific primers. The PCR products were fluorescently labeled by primer extension with 6-arboxyfluorescein (6-FAM) 5'-labeled reporter sequence-specific primer (2 min at 95 C, 20 s at 68 C and 10 min at 72 C) and these products were digested with 5U of HpaI (New England Biolabs) for 2h at 37 C. The fragments were purified using Qiaquick PCR columns (Qiagen), analyzed on an ABI 3130xL genetic analyzer (Applied Biosystems) with peak positions identified by using a set of X-rhodamine (ROX)-labeled MapMarker1000 molecular weight standards (BioVentures). The raw capillary electrophoresis data was processed using Attagraph software (Attagene).
As to `CCCCCCCC(=O)OC`, the compound was classed as inactive.

As to `CCCCCCCCCCCCCCCCO`, the call was inactive.

For `CCc1cc(C2=C(C(=O)O)N(c3ccccc3C(F)(F)F)S(=O)(=O)c3ccccc32)cc2c1OCO2`, the result was inactive.

For the compound `C/C=C/c1ccc(OC)cc1`, the compound was called inactive.

Turning to `NC=O`, the result was inactive.

As to `COc1ccc(OC(F)(F)F)cc1CN[C@H]1CCCN[C@H]1c1ccccc1`, the compound was called inactive.

As for `O=C(NS(=O)(=O)/C=C/c1cccs1)c1ccc(F)cc1Br`, the call was inactive.

Turning to `CN(C)C(=O)NC1(c2ccccc2)CCN(CC[C@@]2(c3ccc(F)c(F)c3)CN(C(=O)c3ccccc3)CCO2)CC1`, the call was inactive.

As for `CCOCCOCCO`, the outcome was inactive.

For `CCN(CC)CCOc1ccc(C(=C(Cl)c2ccccc2)c2ccccc2)cc1`, the half-maximal activity concentration (AC50) is 11.4 µM (active) and the result was inactive.

For `CC1(C)C(=O)NC(=O)N1CO`, the compound was called inactive.

Take `CCCCc1nc2cccnc2n1Cc1ccc(-c2ccccc2-c2nnn[nH]2)cc1`: the compound was classed as inactive.

Turning to `Cc1occc(=O)c1O`, the outcome was inactive.

`Oc1ccc(O)cc1`: the concentration at half-maximal activity (AC50) was 28.8 µM (active).

For the compound `O=C1c2c(O)cccc2Cc2cccc(O)c21`, the compound was classed as inactive.

For the compound `Cc1cc(SC2=C(O)C[C@@](CCc3ccc(N)cc3)(C(C)C)OC2=O)c(C(C)(C)C)cc1CO`, the result was inactive.

On to `CSc1ccc(Oc2ccc(S(N)(=O)=O)cc2CN(C)C)cc1C`, for which the AC50 was 26.8 µM (active).

Consider `Cc1ccc(C(C)(C)C)c(O)c1`, for which the compound was classed as inactive.

In the case of `C=CCc1ccc(OC)c(OC)c1`, the compound was called inactive.

For the compound `NCCOCCOCCN`, the result was inactive.

With `O=C1CCCCC1`, the result was inactive.

In the case of `NC1CCCCC1`, the result was inactive.

For the compound `NC(=Nc1ccccc1)Nc1ccccc1`, the outcome was inactive.

For the compound `CCCCCCC(C=O)=Cc1ccccc1`, the compound was classed as inactive.

Turning to `CC(C)NCC(O)c1ccc(O)c(O)c1` (stereo not given), the compound was called inactive.

With `Nc1nc(=S)c2[nH]cnc2[nH]1`, the compound was called inactive.

Consider `CC1=C(C)S(=O)(=O)CCS1(=O)=O`, for which the result was inactive.

Consider `O=C1O[C@H]([C@H](O)CO)C(O)=C1O`, for which the call was inactive.

Turning to `CN(C)CCCN1c2ccccc2Sc2ccc(Cl)cc21`, the result was inactive.

Consider `COc1ccc(C(=O)Nc2nc3ccccc3c(NCc3ccccc3)c2C#N)cc1`, for which the call was inactive.

In the case of `O=C1NC(=O)C(c2ccccc2)(c2ccccc2)N1`, the call was inactive.

For `CC(=O)OCC(COC(C)=O)OC(C)=O`, the call was inactive.

Consider `COC(=O)CCC(=O)OC`, for which the outcome was inactive.

As to `C/C=C/C=C/C(=O)O`, the outcome was inactive.

On to `CC(COCC(C)OC(=O)c1ccccc1)OC(=O)c1ccccc1` (stereo not given), for which the call was inactive.

In the case of `O=Cc1ccccc1C=O`, the outcome was inactive.

Regarding `CC(C)c1cccc(C(C)C)c1`, the outcome was inactive.

Turning to `Cc1cn([C@H]2C=C[C@@H](CO)O2)c(=O)[nH]c1=O`, the result was inactive.

Regarding `Nc1nc(Cl)nc2c1ncn2[C@H]1C[C@H](O)[C@@H](CO)O1`, the compound was classed as inactive.
